# In PubChem BioAssay AID720723 (Molecular Libraries Program, Specialized Chemistry Center, …, 2013):
# A number with no mark means an inactive call. The source made the active and inactive calls. Cut-off not given; nearly all actives show IC50 up to about 87 µM.
# Experiment: rhodamine 123 fluorescence quenching, dose response, artefact control for mitochondrial permeability transition pore inhibitor project, biochemical, dry powder samples (AID 720723)
# Conditions: Rhodamine 123 fluorescence quenching counterscreen, cell-free
row,Compound,IC50
1,C=CCNCCOc1ccc(C(C)(C)c2ccccc2)cc1,41.6 µM (active)
2,CC(C)(C)c1ccccc1OCCCCCNCCO,42.8 µM (active)
3,Cc1ccc2nc(N(CCCN(C)C)C(=O)CCc3ccccc3)sc2c1,34.1 µM (active)
4,COc1ccc(-n2cc(CNC3CCN(C)CC3)c(-c3cccc(F)c3)n2)cc1,> 100 µM
5,Cc1ccc2nc(N(CCN(C)C)C(=O)/C=C/c3cccs3)sc2c1,> 100 µM
6,C=CCNCCOCCOc1ccc(Cl)cc1C(C)(C)C,21.9 µM (active)
7,CNCCC=C1c2ccccc2CCc2ccccc21,> 100 µM
8,CC1CCCN(CCC(=O)c2ccc(Br)cc2)C1 (stereo not given),85.8 µM (active)
9,COc1ccc(C)c2sc(N(CCCN(C)C)C(=O)CS(=O)(=O)c3ccc(F)cc3)nc12,87.8 µM (active)
10,CCN(CC)c1ccc(NC(=O)c2cc(Cl)ccc2OC)cc1,41.2 µM (active)
11,CN1CCC[C@@H]1CCO[C@](C)(c1ccccc1)c1ccc(Cl)cc1,27.5 µM (active)
12,CN(C)CCCN1c2ccccc2Sc2ccc(Cl)cc21,> 100 µM
13,Cc1cc(C)c2nc(N(CCCN(C)C)C(=O)C3=COCCO3)sc2c1,> 101 µM
14,N#Cc1c(NCCN)nc(-c2ccco2)c2c1CCCC2,82.5 µM (active)
15,COc1ccc(Cl)cc1C(=O)Nc1ccc(CN2CCCCC2)cc1,85.9 µM (active)
16,COc1cc(CNCCO)cc(Cl)c1OCc1ccccc1Cl,31.5 µM (active)
17,N=c1sccn1CC(=O)Nc1cccc(Oc2ccccc2)c1,54.4 µM (active)
18,C=CCNCCCOc1ccc(C)cc1Br,69.6 µM (active)
19,COC(=O)c1c(NC(=O)C2CCCCC2)sc2c1CC(C)(C)NC2(C)C,48.1 µM (active)
20,O=C(CC1NCCc2ccccc21)Nc1ccc(Cl)cc1 (stereo not given),82.4 µM (active)
21,COCCCNCCCOc1ccc(Cl)cc1C(C)(C)C,42.3 µM (active)
22,CCOC(=O)N1CCN(S(=O)(=O)c2ccc(C(=O)N(CCCN(C)C)c3nc4c(C)c(C)ccc4s3)cc2)CC1,56.8 µM (active)
23,COc1cc(NC(=O)c2cc(-c3cccc(O)c3)on2)cc(OC)c1OC,> 100 µM
24,Cc1cc(C)c2nc(N(CCCN(C)C)C(=O)c3ccc(S(=O)(=O)N4CCCCCC4)cc3)sc2c1,20.9 µM (active)
25,CCN(CC)CCCN=Cc1c(O)n(Cc2ccccc2)c(=O)c2ccccc12,> 100 µM
